Results taken from PubChem BioAssay AID1626 (SRMLSC, 2009).
About 2,000 (0.91%) of roughly 220,000 compounds were called active. Another 2% or so got no clear call; they are omitted. A selection follows. Entries with a potency or affinity are not part of this list. A number with no mark means an inactive call. Cut-off read from the data, not from the text of the source: inconclusive = inhibition above about 80% without an active follow-up result; inactive = below that; test concentration not stated here.

Test: M. tuberculosis H37Rv growth inhibitors, H37Rv strain (AID 1626);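 note: bacteria incubated seven days before Alamar blue readout; 0% = bacteria only wells and 100% = bacteria with antibiotic wells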
Conditions: active compounds read high, concentration not given here
In the case of `CCc1ccccc1NC(=O)c1ccc(Cn2cc([N+](=O)[O-])cn2)cc1`, the inhibition was 2.06%. `CC(C)Cc1nnc(NS(=O)(=O)Cc2ccccc2)s1` gave an inhibition of 3.7%. Molecule `CN(Cc1ccc(Cl)cc1)C(=O)CCl` has an inhibition of 63%. `COc1ccc(CN(C)C(=O)CCl)cc1` showed an inhibition of 17.4%. Work on `CCOC(=O)c1ccc(-n2c(CN3CCOCC3)nc3ccc([N+](=O)[O-])cc3c2=O)cc1` yielded an inhibition of 69.4%. With `CCOC(=O)c1ccc(-n2c(CN3CCN(CC)CC3)nc3ccc([N+](=O)[O-])cc3c2=O)cc1` the inhibition was 64.1%. With `CC(C)Sc1nnc([C@@H](N)Cc2ccccc2)o1` the inhibition was -1.26%. Molecule `Cc1ccc(-c2nn(-c3cccc(F)c3)cc2CNCCc2ccncc2)o1` has an inhibition of 8.28%. Molecule `Cc1ccc(-c2nn(-c3cccc(F)c3)cc2CNCc2cccnc2)o1` has an inhibition of 12.8%. For `C=CCNC(=O)c1onc(CSc2cc(C)cc(C)c2)c1C(=O)NCC=C`, the inhibition was 4.46%. `O=c1c2cn[nH]c2[nH]c(=S)n1-c1cccc2ccccc12` showed an inhibition of 8.18%. Work on `COc1ccccc1OCC#CCN1CCCCCC1` yielded an inhibition of 4.4%. `COc1ccc(NC2=NCC(C)S2)cc1` (stereo not given) gave an inhibition of 5.03%. Work on `Cc1ccc(NC2=NCC(Cc3ccc(Br)cc3)S2)cc1` (stereo not given) yielded an inhibition of 44.8%. Work on `CC1=C(C#N)C(NC(=O)C(C)(C)C)(C(F)(F)F)C(=O)N1` (stereo not given) yielded an inhibition of -1.62%. `CCOC(=O)CN(Cc1sccc1C)C(=O)Nc1ccc(OCC)cc1` gave an inhibition of 3.69%. With `CSc1ccc(/C=C(/Sc2nnc(-c3ccccc3)o2)C(=O)O)cc1` the inhibition was -6.84%. `CCOC(=O)c1cccc(NC(=O)/C=C/c2ccc([N+](=O)[O-])cc2)c1` showed an inhibition of 22.2%. With `CCCCCC(=O)N/N=C(\C)c1ccccn1` the inhibition was 1.4%. Molecule `CCCCCC/C(=N/O)c1ccccn1` has an inhibition of -3.95%. `COc1ccc(Cl)cc1-c1n[nH]c(=S)n1C1CCCCC1` gave an inhibition of 0.84%. `CC(=O)c1cccc(CN2CCC(CO)(CCCc3ccccc3)CC2)c1` gave an inhibition of 3.9%. `Cc1ccccc1-c1ncc(CN2CCC(CO)(CCCc3ccccc3)CC2)cn1` gave an inhibition of 69.6%. Molecule `N#C/C(=C(/O)c1cccs1)c1nnc2n1CCCCC2` has an inhibition of -5.04%. `Cc1ccc(S(=O)(=O)N2CCCC(C(=O)N(Cc3cccs3)C3CC3)C2)cc1` (stereo not given) showed an inhibition of -4.95%. `CSCCC(NC(=O)c1ccc(C(C)(C)C)cc1)C(=O)O` (stereo not given) gave an inhibition of 0.53%. For `O=C(COc1ccc(OCc2ccccc2)cc1)NN=C1CCCC1`, the inhibition was 7.98%. In the case of `COc1ccc(OC)c2c1C(=O)c1ccccc1C2=O`, the inhibition was 6.76%. `Nc1ccc(O)c2c1C(=O)c1ccccc1C2=O` showed an inhibition of 0.25%. Work on `Clc1ccc(Nc2ncn[nH]2)cc1` yielded an inhibition of 77.2%. `Clc1cc(Cl)cc(Nc2ncn[nH]2)c1` gave an inhibition of 5.96%. For `CCCOc1ccc2c(C)c(CC(=O)OC)c(=O)oc2c1`, the inhibition was -2.3%. In the case of `Cc1ccc(SCC(=O)NC(=O)NC(C)C)c(C)c1`, the inhibition was 11.6%. With `O=C(Nc1nnc(C2CC2)s1)c1cc(-c2ccccc2)nn1-c1ccccc1` the inhibition was 43.6%. `COc1ccc(NC(=S)N(Cc2ccc(Cl)cc2)Cc2ccc(C(=O)O)cc2)cc1Cl` showed an inhibition of 61%. In the case of `O=C(Oc1ccc2ccccc2c1)c1ccco1`, the inhibition was 53.4%. Molecule `COC(=O)c1ccc(OC(=O)c2ccco2)cc1` has an inhibition of -4.94%. `CC1=CC(C)(C)Nc2ccc(OC(=O)CN3C(=O)c4ccccc4C3=O)cc21` gave an inhibition of -11.5%. For `CC1CC(C)(C)NC(C)c2ccccc21` (stereo not given), the inhibition was -2.84%. Work on `CC1=CC(C)(C)Nc2ccc(OC(=O)c3cccnc3)cc21` yielded an inhibition of -2%. With `CC1CC(C)(C)NCc2ccccc21` (stereo not given) the inhibition was -9.91%. `NS(=O)(=O)c1ccc(NC(=O)c2c(Cl)cccc2Cl)cc1` gave an inhibition of 2.71%. In the case of `O=C1CC(c2cccc(F)c2)c2c(c3ccccc3[nH]c2=O)O1` (stereo not given), the inhibition was 1.98%. For `Cc1ccccc1-n1c(C)nc2ccccc2c1=O`, the inhibition was 2.88%. `O=c1c2ccccc2nc(-c2ccccc2)n1-c1ccccc1` showed an inhibition of 2.18%. `CC(Nc1ccc(Cl)cc1)c1cc(Cl)ccc1O` (stereo not given) gave an inhibition of -8.64%. With `Cc1ccc(NC(C)c2cc(Cl)ccc2O)cc1` (stereo not given) the inhibition was -1.72%. `CSc1nc(N(C)NC(=O)c2ccc(F)cc2)c2ccccc2n1` showed an inhibition of -5.17%. `CSc1nc(N(C)NC(=O)c2ccccc2)c2ccccc2n1` showed an inhibition of -4.21%. With `O=C(NCc1ccccc1)[C@]1(C(F)(F)F)C[C@H](CCc2ccccc2)CCCO1` the inhibition was -10.1%.
